Bioassay records: PubChem, several laboratories
UGM FP inh: M. tuberculosis UGM enzyme inhibitors, primary screen, biochemical, fluorescence polarization, single point. inhibition, % at 10 µM. purified UGM, fluorescence polarization probe displacement. UDP-galactopyranose mutase (Mycobacterium tuberculosis (strain ATCC 25618 / H37Rv)), …. actives 0.06% (n = 320,000); in the data active = inhibition above about 10%, passing the limit was not always enough
Rv3671c inh: Rv3671c serine protease inhibitors, primary screen, biochemical, fluorescence polarization, M. tuberculosis H37Rv; inhibition, % at 5.96 µM; actives 0.048% (n = 320,000); AID 2606, 2010;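 note: extracellular domain of Rv3671c used as enzyme; 0% = enzyme with DMSO and 100% = no enzyme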
Target sequence (P9WHR9 whole entry, looked up, the tested form may be a part): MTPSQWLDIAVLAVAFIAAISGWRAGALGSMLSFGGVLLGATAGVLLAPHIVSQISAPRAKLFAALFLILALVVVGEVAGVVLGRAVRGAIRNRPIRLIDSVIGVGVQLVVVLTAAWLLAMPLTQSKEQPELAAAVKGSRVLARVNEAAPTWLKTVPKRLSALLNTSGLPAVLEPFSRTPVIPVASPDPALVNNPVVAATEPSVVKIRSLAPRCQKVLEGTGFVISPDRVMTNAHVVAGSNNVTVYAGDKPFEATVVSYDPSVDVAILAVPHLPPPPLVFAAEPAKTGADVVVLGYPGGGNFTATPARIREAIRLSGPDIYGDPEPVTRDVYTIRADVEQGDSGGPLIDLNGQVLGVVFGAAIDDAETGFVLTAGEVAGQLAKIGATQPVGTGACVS
FBA Mtb inh: Mtb FBA enzyme inhibitors, primary screen, biochemical, fluorescence, strain H37Rv | Fructose-bisphosphate aldolase (Mycobacterium tuberculosis (strain ATCC 25618 / H37Rv)), … | purified M. tuberculosis FBA, fluorescence read-out | inhibition, % at 1 µM | actives 2.3% (n = 360,000) | AID 588726, 2011; in the data active = inhibition above about 27%;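 note: 0% = vehicle and 100% = reference inhibitor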
GDH-TPI counter: GDH-TPI coupling enzyme inhibitors, primary screen, artefact control for M. tuberculosis FBA inhibitor project, biochemical, absorbance, full deck; GDH-TPI coupled enzyme counterscreen, NADH absorbance; inhibition, % at 4.8 µM; actives 1.2% (n = 360,000); AID 588335, 2011; in the data active = inhibition above about 30%;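 note: 0% = DMSO wells and 100% = wells lacking the enzyme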
Rv3671c cf: Rv3671c serine protease inhibitors, retest, confirmation, biochemical, fluorescence polarization, M. tuberculosis H37Rv; inhibition, % at 5.96 µM; shares compounds with Rv3671c inh; actives 40% (n = 140)
Active calls of the source: *; · = no result given; + = active, no number. Compounds with a hit are over-represented: about 3.5% of the library has one in this group of screens. Cut-off read from the data, not from the text of the source, unless noted: active = inhibition above about 38%; inactive = the rest.

SMILES	UGM FP inh	Rv3671c inh	FBA Mtb inh	GDH-TPI counter	others
CCc1ccc(-c2nnn(CC(=O)N(C3CCCC3)C3CCS(=O)(=O)C3)n2)cc1 (stereo unspecified)	·	6.0	6.2	2.5
COc1cccc(NC(=O)COC(=O)C2CC3CCCC(C2)C3=O)c1 (stereo unspecified)	0.1	-6.0	0.7	1.8
CCn1c(SCCN2CCOCC2)nc2c1c(=O)n(C)c(=O)n2C	-0.3	2.2	-1.6	1.9
CC(=O)Nc1ccc(-c2csc(-c3cccnc3)n2)cc1	0.3	-15.3	5.0	4.4
Cc1ccsc1/C=N/NC(=O)c1ccc(Cn2cc(Br)cn2)o1	0.5	-11.6	1.9	35.0*
COc1cccc(/C=N/NC(=O)c2cnccn2)c1	0.0	7.7	-1.3	8.1
Cc1ccc2c(c1)C(O)(CC(=O)/C=C/C=C/c1ccccc1)C(=O)N2 (stereo unspecified)	0.6	3.3	-5.4	38.4*
Oc1ccccc1Cn1c(-c2ccccc2O)nc2ccccc21	-2.0	1.2	14.8	3.5
OC(c1ccccc1)(c1ccccc1)c1nccc2ccccc12	·	·	2.3	-7.4
Cc1cc(-c2nc3cccnc3s2)ccc1NS(=O)(=O)c1ccc2c(c1)OCCO2	4.1	-84.3	+	30.6
Cc1nc2c(C(=O)Nc3ccc(N4CCCC(O)C4)cc3)snc2c(=O)[nH]1 (stereo unspecified)	-3.5	3.1	-1.5	44.2*
CN1CC=C2C(C#N)=C(N)C(C#N)(C#N)C(c3ccncc3)C2C1 (stereo unspecified)	3.9	5.7	19.8	6.6
Cc1c(C(=O)N2CCCC2)sc(NC(=O)c2ccco2)c1C#N	-3.3	4.6	-3.4	30.7*
O=C(O)c1cc(O)c2c(c1)[C@@H]([C@H]1c3cc(C(=O)O)cc(O)c3C(=O)c3c(O[C@@H]4O[C@H](CO)[C@@H](O)[C@H](O)[C@H]4O)cccc31)c1cccc(O[C@@H]3O[C@H](CO)[C@@H](O)[C@H](O)[C@H]3O)c1C2=O	-0.6	71.3*	·	·	Rv3671c cf=20.6
COc1cc(C=NNc2ccc(S(=O)(=O)Nc3ccccc3C(=O)O)cc2[N+](=O)[O-])ccc1O	2.4	47.1*	-5.6	30.0	Rv3671c cf=41.6*
CC[n+]1c(/C=C(/C)SC)sc2ccccc21	0.1	-14.4	2.2	38.3*
O=C(/C=C/c1cccs1)Nc1cccc(NC(=O)/C=C/c2cccs2)n1	·	-264.6	0.0	57.0*
COc1cccc(/C=N/NC(=O)c2cc3c(OC)cccc3[nH]2)c1OC	-0.3	-7.3	2.4	25.4
Cc1cccc2cc(C#N)c(NCc3ccccc3)nc12	-0.9	6.8	29.7*	-0.9
Cc1ccc(/C=C/C(=O)Nc2ccc(S(=O)(=O)Nc3onc(C)c3C)cc2)cc1	2.0	-4.1	-1.8	12.0
Cc1ccc(OCCn2cc(/C=N/NC(=O)c3ccncc3)c3ccccc32)cc1	3.9	40.2*	1.7	27.6	Rv3671c cf=26.3
COCCN(C(=O)COC(=O)c1ccco1)c1c(N)n(Cc2ccccc2)c(=O)[nH]c1=O	5.3	-5.2	-1.6	2.4
C/C(=N\NC(=O)c1ccccc1Cl)c1c(O)n(C2CCCCC2)c(=O)[nH]c1=O	1.3	3.4	-6.2	37.1*
CC(C)(C)S(=O)(=O)c1cnc2c(S(=O)(=O)c3ccccc3)cnn2c1N	-0.6	9.0	2.5	3.8
C=CCn1cc(/C=N/Nc2nc3ccccc3[nH]2)c2ccccc21	0.5	40.0*	4.4	17.9	Rv3671c cf=68.2*
SMILES	UGM FP inh	Rv3671c inh	FBA Mtb inh	GDH-TPI counter	others
Cc1c(Cc2ccccc2)c(=O)oc2cc(O)cc(O)c12	0.5	-9.1	113.9*	12.5
COc1ccc(/C=N/NC(=O)c2ccncc2)cc1CSc1nc2ccccc2s1	0.1	-178.1	2.2	30.9*
O=C(Nc1cc(-c2nc3ncccc3o2)ccc1Cl)c1ccc([N+](=O)[O-])o1	5.3	-8.4	3.4	14.0
Cc1ccc(S(=O)(=O)Oc2cccc(/C=N/Nc3ccc(C(=O)O)cc3)c2)cc1	-0.2	6.9	3.0	31.4*
CC(=O)[C@]1(O)Cc2c(O)c3c(c(O)c2[C@@H](O[C@H]2C[C@H](N)[C@H](O)[C@H](C)O2)C1)C(=O)c1ccccc1C3=O	70.3*	69.1*	·	·	Rv3671c cf=81.3*
Cc1cc2nc(-c3ccccc3O)[nH]c2cc1C	·	·	157.1*	15.3
O=C(COC(=O)c1ccco1)Nc1nc2ccc([N+](=O)[O-])cc2s1	1.7	-7.9	1.6	33.8*
COc1ccc(/C=C/C(=O)NC(=S)NNC(=O)Cc2cccs2)cc1	-3.2	-5.2	6.7	40.7*
O=c1oc2ccccc2c2c1cnc1ccccc12	·	·	1.8	6.4
Cc1ccc(NC2CCCN(C(=O)c3cnc4ccccn4c3=O)C2)cc1C (stereo unspecified)	0.9	-4.5	5.0	14.4
Cc1sc(-c2ccncc2)nc1OC(=O)c1ccccc1	2.4	44.1*	2.7	8.8	Rv3671c cf=60.9*
Nc1ccc(O)c2c1C(=O)c1ccccc1C2=O	3.5	56.2*	-0.5	2.0	Rv3671c cf=38.2*
O=C(O)C1Nc2c(O)cc(Cl)c([N+](=O)[O-])c2C2C=CCC12 (stereo unspecified)	1.3	49.2*	-8.5	10.5	Rv3671c cf=18.1
O=C(c1ccc(NC2=NC3CS(=O)(=O)CC3S2)cc1)N(CCO)Cc1ccccc1 (stereo unspecified)	0.3	6.7	3.9	7.4
Cc1cc(=O)[nH]c(-c2ccccc2O)n1	0.2	11.3	12.9	11.4
COc1ccc(CCNC(=O)c2cc3c(=O)n4ccccc4nc3n(CC3CCCO3)c2=N)cc1OC (stereo unspecified)	-1.8	-7.0	3.4	3.5
Cc1cccc(CN2CCN(C(=O)CN(C)C(C)C(=O)Nc3ccc(C(N)=O)cc3)CC2)c1 (stereo unspecified)	-2.4	1.6	0.2	0.0
Cc1c(CC(=O)N2CCC(C(=O)O)CC2)c(=O)oc2cc3c(cc12)CCC1(CCCCC1)O3	0.0	-2.5	+	41.2*
C[C@@H]1CN([C@@H](C)CO)C(=O)CCCn2nncc2CO[C@H]1CN(C)S(=O)(=O)c1ccc(-n2cccn2)cc1	·	·	-1.2	-17.5
CCn1c(N)c(C(=O)NC2CCCCC2)sc1=S	-0.9	2.0	0.1	43.3*
Cc1cccn2c(=O)c3cc(C(=O)NCCc4ccccc4)c(=N)n(CC4CCCO4)c3nc12 (stereo unspecified)	-3.9	-0.8	118.6*	1.5
O=C(N/N=C/c1cc([N+](=O)[O-])ccc1O)NC12CC3CC(CC(C3)C1)C2	1.1	51.9*	-2.7	18.8	Rv3671c cf=19.8
O=C(NCCc1c[nH]c2ccccc12)C1CCC(=O)N(CCc2cccc(F)c2)C1 (stereo unspecified)	-1.9	-5.3	-0.4	5.1
COC(=O)c1sc(NC(=S)NNC(=O)c2c(Br)c(C)nn2C)c(C(=O)OC)c1C	0.9	8.6	-1.3	52.6*
Cc1noc(C(=O)Nc2ccc(F)c(Cl)c2)c1Cl	-3.1	61.3*	0.3	0.4	Rv3671c cf=-4.7
Cc1cc(OCc2cc(C(=O)N(Cc3nccn3C)C(C)C)no2)cc(C)c1Cl	-0.9	0.4	-0.9	5.1
